Screens: PubChem BioAssay, National Center for Advancing Translational Sciences (NCATS)
BAZ2B inh: blocks human BAZ2B; Q9UIF8; AlphaScreen BAZ2B-H3K14Ac peptide displacement; Potency, µM (highest dose often 114 µM), for the others: top-dose activity change, negative = inhibition, actives largely listed as inhibitors; 4.4% of 360,000 active; AID 504333; further: potency means the concentration at half of the fitted maximal effect; on the % scale 0 is the no-effect control and ±100 the full control effect; nearly all actives have a fitted effect of over 60% in size
Target sequence (Q9UIF8 whole entry, looked up): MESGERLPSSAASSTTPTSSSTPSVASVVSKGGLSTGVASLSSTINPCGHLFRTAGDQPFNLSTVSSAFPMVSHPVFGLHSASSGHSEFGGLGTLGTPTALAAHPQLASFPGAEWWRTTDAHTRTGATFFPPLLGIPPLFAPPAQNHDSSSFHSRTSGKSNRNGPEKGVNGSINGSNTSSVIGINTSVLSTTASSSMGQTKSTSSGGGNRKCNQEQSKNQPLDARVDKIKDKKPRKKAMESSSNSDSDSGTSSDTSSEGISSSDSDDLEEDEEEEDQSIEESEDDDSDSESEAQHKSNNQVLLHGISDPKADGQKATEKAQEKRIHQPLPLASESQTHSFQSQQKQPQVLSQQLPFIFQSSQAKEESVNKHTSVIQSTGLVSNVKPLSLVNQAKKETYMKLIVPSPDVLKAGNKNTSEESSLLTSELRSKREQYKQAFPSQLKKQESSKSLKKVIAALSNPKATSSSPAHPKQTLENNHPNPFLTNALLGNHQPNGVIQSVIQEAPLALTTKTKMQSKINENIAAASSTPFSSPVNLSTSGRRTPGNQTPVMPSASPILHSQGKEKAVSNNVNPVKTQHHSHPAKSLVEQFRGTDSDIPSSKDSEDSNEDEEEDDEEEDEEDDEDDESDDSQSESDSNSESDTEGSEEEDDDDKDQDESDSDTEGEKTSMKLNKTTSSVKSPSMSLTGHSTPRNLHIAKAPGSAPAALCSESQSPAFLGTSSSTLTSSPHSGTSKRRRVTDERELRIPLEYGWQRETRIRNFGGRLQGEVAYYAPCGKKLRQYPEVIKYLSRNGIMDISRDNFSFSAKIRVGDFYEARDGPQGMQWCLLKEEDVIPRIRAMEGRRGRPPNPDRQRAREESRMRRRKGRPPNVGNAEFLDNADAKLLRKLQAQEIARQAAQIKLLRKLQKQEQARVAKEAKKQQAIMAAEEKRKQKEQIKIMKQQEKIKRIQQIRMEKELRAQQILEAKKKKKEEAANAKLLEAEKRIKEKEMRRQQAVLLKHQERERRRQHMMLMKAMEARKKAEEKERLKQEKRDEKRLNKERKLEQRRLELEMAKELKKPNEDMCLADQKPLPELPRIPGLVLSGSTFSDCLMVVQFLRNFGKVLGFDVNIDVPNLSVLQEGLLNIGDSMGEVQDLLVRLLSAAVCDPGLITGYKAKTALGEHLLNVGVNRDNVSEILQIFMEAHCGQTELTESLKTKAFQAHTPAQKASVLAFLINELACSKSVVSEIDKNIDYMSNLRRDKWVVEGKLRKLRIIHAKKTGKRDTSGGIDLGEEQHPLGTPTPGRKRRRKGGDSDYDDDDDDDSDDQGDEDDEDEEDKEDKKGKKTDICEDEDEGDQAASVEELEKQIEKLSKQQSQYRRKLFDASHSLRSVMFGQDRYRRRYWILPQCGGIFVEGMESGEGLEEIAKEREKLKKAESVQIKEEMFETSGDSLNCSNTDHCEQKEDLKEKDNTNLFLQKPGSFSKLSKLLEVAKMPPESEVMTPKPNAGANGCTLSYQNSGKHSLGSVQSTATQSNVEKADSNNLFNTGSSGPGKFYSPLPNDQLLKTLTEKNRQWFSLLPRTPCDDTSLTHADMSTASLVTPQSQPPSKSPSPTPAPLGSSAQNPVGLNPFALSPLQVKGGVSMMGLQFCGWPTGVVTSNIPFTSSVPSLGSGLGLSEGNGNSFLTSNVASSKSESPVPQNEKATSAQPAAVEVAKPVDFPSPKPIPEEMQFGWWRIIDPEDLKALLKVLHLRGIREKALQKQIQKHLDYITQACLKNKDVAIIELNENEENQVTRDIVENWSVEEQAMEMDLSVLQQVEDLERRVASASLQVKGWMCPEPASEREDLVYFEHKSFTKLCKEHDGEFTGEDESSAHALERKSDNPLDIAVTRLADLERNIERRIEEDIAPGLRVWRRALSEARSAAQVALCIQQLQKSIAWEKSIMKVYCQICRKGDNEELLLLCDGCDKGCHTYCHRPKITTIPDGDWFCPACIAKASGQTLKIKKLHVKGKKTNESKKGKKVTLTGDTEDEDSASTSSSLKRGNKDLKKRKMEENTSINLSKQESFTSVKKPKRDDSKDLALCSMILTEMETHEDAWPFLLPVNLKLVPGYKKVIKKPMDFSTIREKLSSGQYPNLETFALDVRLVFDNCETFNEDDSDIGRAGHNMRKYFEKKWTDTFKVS
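AlphaScreen luminescence quantifies BAZ2B engagement of H3K14Ac peptide; the protein and biotinylated peptide are both at 50 nM final, buffer PBS pH 7.4 with 0.01% Tween-20, all steps at room temperature.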
PI5P4Ka inh: PI5P4K alpha (human) kinase inhibition; max response, %; P48426; PI5P4Kalpha enzyme, ADP-Glo luminescence, 60 min; hits give low values; 1.2% of 330,000 active; active means max response of -50% or lower; inconclusive means between -30% and -50%; inactive means -30% or higher; further: value at the top dose of about 77 µM; on the % scale 0 is the no-effect control and ±100 the full control effect
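Compounds were pin-transferred onto PI5P4Kalpha and substrate in HEPES pH 7.4 buffer with EGTA, CHAPS and 5% DMSO. ATP (5 microM final) started the reaction, which ran 60 minutes at room temperature before ADP-Glo detection.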
PLK1 PBD inh: blocks phosphopeptide binding to human PLK1 polo-box domain | Plk1 PBD binding of FITC phosphopeptide, fluorescence polarization | Potency, µM, inactives show max response, negative = inhibition, usual class: inhibitors | 2.8% of 360,000 active; further: potency means the concentration at half of the fitted maximal effect; series mostly up to about 57 µM; on the % scale 0 is the no-effect control and ±100 the full control effect; nearly all actives have a fitted effect of over 65% in size
G9a block: G9a (human) methyltransferase inhibition | G9a H3K9 monomethylation, AlphaScreen, 2 h | AID 504332 | Q96KQ7 | Potency, µM (titrated, usually from 102 µM), without a hit: top-dose activity, negative = inhibition, actives largely listed as inhibitors | 8.8% of 350,000 active; further: potency means the concentration at half of the fitted maximal effect; on the % scale 0 is the no-effect control and ±100 the full control effect; nearly all actives have a fitted effect of over 75% in size
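Enzyme 20 nM + cpd, 15 min RT; add b-H3K9 pep 500 nM / SAM 20 uM; 2 h RT; anti-H3K9me1 Ab 0.5 ug/mL + SA donor / anti-rabbit acceptor beads 20 ug/mL each, 10 min; AlphaScreen read.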
JMJD2A Tudor: blocks the human JMJD2A Tudor domain; O75164; AlphaScreen JMJD2A-Tudor / H3K4me3 peptide binding; Potency, µM (series often up to 114 µM), inactives show top-dose activity change, negative = inhibition, most hits filed as inhibitors; 4.4% of 390,000 active; further: potency means the concentration at half of the fitted maximal effect; on the % scale 0 is the no-effect control and ±100 the full control effect; nearly all actives have a fitted effect of over 50% in size
HP1b binding inh: HP1-beta chromodomain-methylated histone interaction inhibition; P83916; AlphaScreen HP1-beta / biotin-H3K9me3 peptide binding; Potency, µM (highest dose often 114 µM), inactives show at the highest dose activity change, negative = inhibition, hits mostly inhibitors; 0.56% of 390,000 active; AID 540317; further: potency means the concentration at half of the fitted maximal effect; nearly all actives have a fitted effect of over 70% in size
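Compound inhibition of the preformed complex between 50 nM HP1-beta and 50 nM biotinylated H3K9me3 peptide was read by AlphaScreen. Buffer was PBS pH 7.4 with 0.01% Tween-20. Incubations ran 30 min at room temperature, with 10 ug/mL donor/acceptor beads.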
* hit, by the source's call; [ ] = another dose, or the depositor's remark. An excerpt weighted towards active compounds, which were near 12% of everything screened. Unless noted, the call rests on the fitted dose curve; in most records, active means well fitted curve in the direction sought with a large enough effect; inconclusive means small, poorly fitted or top-dose-only effect, or another doubt; inactive means no such curve, though single readings can be large; an effect the other way counts as inactive or inconclusive.

For Cc1[nH]n(-c2ccccc2)c(=O)c1N=Nc1c(O)cc(S(=O)(=O)N(C)C)c2ccccc12 the results were BAZ2B inh 7.9µM*, PI5P4Ka inh -8, PLK1 PBD inh 30µM*, G9a block 3.5µM*, JMJD2A Tudor 20µM* and HP1b binding inh 18µM*.
For O=C(Nc1nnc(-c2ccc(Cl)cc2)o1)c1ccc(N2C(=O)CCC2=O)cc1 the results were BAZ2B inh -26%, PI5P4Ka inh -10, PLK1 PBD inh -1%, G9a block 43%[59 µM], JMJD2A Tudor -14% and HP1b binding inh 19%.
`CCc1noc(-c2ccc(N3CCCCC3C)c([N+](=O)[O-])c2)n1` (stereo not drawn) gave BAZ2B inh -1%, G9a block inconclusive, JMJD2A Tudor -19% and HP1b binding inh 61%.
`COc1ccc(Br)cc1CN1C(=O)c2ccccc2C1C(=O)NC1CCCCCC1` (stereo not drawn) gave BAZ2B inh -1%, G9a block 6%[59 µM], JMJD2A Tudor -18% and HP1b binding inh 22%.
CCn1nnc2cc(C(=O)Nc3ccc(Cl)cc3C)ccc21 was read as BAZ2B inh -1%, G9a block -19%[59 µM], JMJD2A Tudor -5% and HP1b binding inh 23%.
Screening O=C1CN(C(=O)CSc2nc3ccccc3n2CCc2ccccc2)c2ccccc2N1 returned BAZ2B inh -34%, PI5P4Ka inh -6, PLK1 PBD inh -6%, G9a block 10µM*, JMJD2A Tudor -1% and HP1b binding inh 22%.
`COc1ccc(N2CCN(Cc3nc4c(c(=O)n(C)c(=O)n4C)n3C(C)C)CC2)cc1` gave BAZ2B inh 2%, G9a block -26%[59 µM], JMJD2A Tudor -11% and HP1b binding inh 21%.
For COc1ccc(NC(=O)CSc2nc3ccc(Nc4nc(N5CCOCC5)nc(N5CCOCC5)n4)cc3s2)cc1 the results were BAZ2B inh -7%, PI5P4Ka inh -1, PLK1 PBD inh 4%, G9a block inconclusive, JMJD2A Tudor -12% and HP1b binding inh 58%.
CCCCN1CCCC1C(=O)Nc1c(C)cc(C)cc1C (stereo not drawn) was read as G9a block -11%[12.7 µM].
For Cc1ccc(NC(=O)CNc2cc(S(=O)(=O)N3CCOCC3)ccc2NCC2CCCO2)cc1F (stereo not drawn) the results were BAZ2B inh inconclusive, PI5P4Ka inh 2, PLK1 PBD inh -17%, G9a block 45µM*, JMJD2A Tudor inconclusive and HP1b binding inh -18%.
CCOC(=O)c1ccc(N2C(=O)c3n[nH]c(-c4ccco4)c3C2c2ccc(C)cc2)cc1 (stereo not drawn) was read as G9a block 11µM*, JMJD2A Tudor inconclusive and HP1b binding inh -28%.
For OC1(c2cccs2)CN(c2ccc(Br)cc2)C2=[N+]1CCCS2 (stereo not drawn) the results were BAZ2B inh -14%, PI5P4Ka inh 0, PLK1 PBD inh 1%, G9a block -36%, JMJD2A Tudor -19% and HP1b binding inh 37%.
`COc1cccc(CN(C(=O)/C=C/c2ccco2)C2CCS(=O)(=O)C2)c1` (stereo not drawn) gave BAZ2B inh -29%, PI5P4Ka inh -14, PLK1 PBD inh -12%, G9a block 18µM*, JMJD2A Tudor -19% and HP1b binding inh 10%.
Screening O=C(Oc1ccc(Br)cc1C(=S)N1CCCC1)c1ccccc1F returned BAZ2B inh -8%, PI5P4Ka inh -9, PLK1 PBD inh 27µM*, G9a block 8.9µM*, JMJD2A Tudor -12% and HP1b binding inh -17%.
Screening S=c1[nH]nc(-c2cccc3ccccc23)n1-c1cccnc1 returned BAZ2B inh -5%, PI5P4Ka inh -2, PLK1 PBD inh -10%, G9a block -127%[59 µM], JMJD2A Tudor 20µM* and HP1b binding inh 11%.
For O=C(Nc1ccccc1C(F)(F)F)c1cnccn1 the results were BAZ2B inh -10%, PI5P4Ka inh 9, PLK1 PBD inh -13%, G9a block -118%, JMJD2A Tudor -2% and HP1b binding inh 34%.
`O=C(C1CC1)N1CCc2cc(Br)cc(S(=O)(=O)Nc3ccc(C(F)(F)F)cc3)c21` gave BAZ2B inh -17%, G9a block 0%[59 µM], JMJD2A Tudor -15% and HP1b binding inh 19%.
`CCN(CC)CCNS(=O)(=O)c1ccc(OC)c(Br)c1` gave BAZ2B inh 8%, PI5P4Ka inh 10, PLK1 PBD inh -6%, G9a block 4µM*, JMJD2A Tudor 56µM* and HP1b binding inh 28%.
For CCCc1nn2c(C)c(-c3ccccc3)nc2s1 the results were BAZ2B inh -1%, G9a block -8%[59 µM], JMJD2A Tudor -14% and HP1b binding inh 130%.
`CN(C)/C=N/c1nc2c(ncn2C2CC(O)C(CO)O2)c(=O)[nH]1` (stereo not drawn) gave JMJD2A Tudor -11% and HP1b binding inh 39%.
Screening CC1(C)CC(Cc2nc(=S)[nH][nH]2)C(=O)O1 (stereo not drawn) returned BAZ2B inh inconclusive, PI5P4Ka inh -3, PLK1 PBD inh 4%, G9a block 1.8µM*, JMJD2A Tudor 50µM* and HP1b binding inh 24%.
COc1cccc(NC(=O)c2cccc(S(=O)(=O)N3CCN(Cc4ccccc4)CC3)c2)c1 was read as BAZ2B inh -8%, PI5P4Ka inh 3, PLK1 PBD inh -23%, G9a block 8%[0.501 µM], JMJD2A Tudor inconclusive and HP1b binding inh 1%.
`CN(C)c1cccc(NC(=O)c2cccc3ccccc23)c1` gave BAZ2B inh 28µM*, PI5P4Ka inh -4, PLK1 PBD inh -9%, G9a block 32µM*, JMJD2A Tudor 22µM* and HP1b binding inh 50µM*.
O=S(=O)(c1cccnc1)N1CCn2cccc2C1c1ccccc1F (stereo not drawn) was read as BAZ2B inh inconclusive, PI5P4Ka inh 4, PLK1 PBD inh -9%, G9a block 45µM*, JMJD2A Tudor -26% and HP1b binding inh -17%.
For O=C(O)c1cc([N+](=O)[O-])cc2c1nnn2O the results were PI5P4Ka inh -67*, PLK1 PBD inh -3%, G9a block inconclusive, JMJD2A Tudor -27% and HP1b binding inh -22%.
Screening COc1ccc(S(=O)(=O)Nc2cccc(-c3ccc(N4CCCC4)nn3)c2)c(OC)c1 returned BAZ2B inh -10%, G9a block 7.9µM*, JMJD2A Tudor -30% and HP1b binding inh -35%[57 µM].
Screening COc1ccccc1NC(=O)CCCCCN1C(=O)c2cccc([N+](=O)[O-])c2C1=O returned BAZ2B inh -4%, PI5P4Ka inh -1, PLK1 PBD inh -15%, JMJD2A Tudor -31% and HP1b binding inh 36%.
